# According to PMC8384837, “Expanding the binding specificity for RNA recognition by a PUF domain”:
# Molecular target: PUM1 PUF domain R4-WSS (Homo sapiens, UniProt Q14671 828-1176, N971W;H972S;Q975S)
# Assay: yeast three-hybrid, YBZ-1, SC-Leu-His + 0.5 mM 3-AT, 4 days
# Details: tags: N-Gal4 AD-HA kept; label: inside an RPR1-promoter hybrid RNA with tandem MS2 sites; ssRNA
# In short: (§1)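 Sequencing with Illumina followed PCR amplification of the repeat regions from transformants grown four days on SC-Leu (input) or SC-Leu-His + 0.5 mM 3-AT (selection). The transformants were strain YBZ-1 with a LexA–MS2 coat fusion and a HIS3 reporter, carrying Pumilio-1 PUF domain libraries and matching RNA elements. The interaction score is the log change in variant frequency from input to selection, computed in log2 with a pseudocount of 1 for absent variants.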
# Sequence of PUM1 PUF domain R4-WSS (Q14671 828-1176 N971W/H972S/Q975S): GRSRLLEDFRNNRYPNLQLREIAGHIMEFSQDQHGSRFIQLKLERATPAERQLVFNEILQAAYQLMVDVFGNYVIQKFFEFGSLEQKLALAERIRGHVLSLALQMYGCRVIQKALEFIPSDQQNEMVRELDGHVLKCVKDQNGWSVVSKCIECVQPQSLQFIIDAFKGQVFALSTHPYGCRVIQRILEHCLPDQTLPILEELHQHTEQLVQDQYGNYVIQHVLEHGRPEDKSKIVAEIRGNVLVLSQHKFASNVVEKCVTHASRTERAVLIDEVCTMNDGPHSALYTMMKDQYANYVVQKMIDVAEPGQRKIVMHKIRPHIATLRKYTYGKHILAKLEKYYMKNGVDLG
row,Sequence,binding signal
1,GGCUAGAACUAGUGGAUCCCCCGGCGCCCGGCGGCUCGAGCCCGGGUAAGUGUAAAUAGUCUGCAUGCCGCCGGGCGCCAUGCCUGCAGGUCGACUCUAGAAAACAUG,2.27 log2 enrichment (interaction score)
2,GGCUAGAACUAGUGGAUCCCCCGGCGCCCGGCGGCUCGAGCCCGGGUAAGUGUAUAUAGUCUGCAUGCCGCCGGGCGCCAUGCCUGCAGGUCGACUCUAGAAAACAUG,4.4 log2 enrichment (interaction score)
3,GGCUAGAACUAGUGGAUCCCCCGGCGCCCGGCGGCUCGAGCCCGGGUAAGUGUACAUAGUCUGCAUGCCGCCGGGCGCCAUGCCUGCAGGUCGACUCUAGAAAACAUG,2 log2 enrichment (interaction score)

# Molecular target: PUM1 PUF domain R5-RRI (Homo sapiens, UniProt Q14671 828-1176, C1007R;Q1011I)
# Sequence (Q14671 828-1176 C1007R/Q1011I): as the sequence (Q14671 828-1176 N971W/H972S/Q975S) above, with W144N, S145H, S148Q, C180R, Q184I counted along it
# Assay: as above
# Details: tags: N-Gal4 AD-HA kept; label: inside an RPR1-promoter hybrid RNA with tandem MS2 sites; ssRNA
# In short: as §1
row,Sequence,binding signal
1,GGCUAGAACUAGUGGAUCCCCCGGCGCCCGGCGGCUCGAGCCCGGGUAAGUGUCAAUAGUCUGCAUGCCGCCGGGCGCCAUGCCUGCAGGUCGACUCUAGAAAACAUG,3.62 log2 enrichment (interaction score)
2,GGCUAGAACUAGUGGAUCCCCCGGCGCCCGGCGGCUCGAGCCCGGGUAAGUGUUAAUAGUCUGCAUGCCGCCGGGCGCCAUGCCUGCAGGUCGACUCUAGAAAACAUG,4.69 log2 enrichment (interaction score)
3,GGCUAGAACUAGUGGAUCCCCCGGCGCCCGGCGGCUCGAGCCCGGGUAAGUGUAAAUAGUCUGCAUGCCGCCGGGCGCCAUGCCUGCAGGUCGACUCUAGAAAACAUG,2.01 log2 enrichment (interaction score)

# Molecular target: PUM1 PUF domain R1-RRQ (Homo sapiens, UniProt Q14671 828-1176, S863R)
# Sequence (Q14671 828-1176 S863R): as the sequence (Q14671 828-1176 N971W/H972S/Q975S) above, with S36R, W144N, S145H, S148Q counted along it
# Assay: as above
# Details: tags: N-Gal4 AD-HA kept; label: inside an RPR1-promoter hybrid RNA with tandem MS2 sites; ssRNA
# In short: as §1
row,Sequence,binding signal
1,GGCUAGAACUAGUGGAUCCCCCGGCGCCCGGCGGCUCGAGCCCGGGUAAGUGUAAAUUGUCUGCAUGCCGCCGGGCGCCAUGCCUGCAGGUCGACUCUAGAAAACAUG,4.29 log2 enrichment (interaction score)
2,GGCUAGAACUAGUGGAUCCCCCGGCGCCCGGCGGCUCGAGCCCGGGUAAGUGUAAAUGGUCUGCAUGCCGCCGGGCGCCAUGCCUGCAGGUCGACUCUAGAAAACAUG,1.96 log2 enrichment (interaction score)
3,GGCUAGAACUAGUGGAUCCCCCGGCGCCCGGCGGCUCGAGCCCGGGUAAGUGUAAAUCGUCUGCAUGCCGCCGGGCGCCAUGCCUGCAGGUCGACUCUAGAAAACAUG,5.5 log2 enrichment (interaction score)

# Molecular target: PUM1 PUF domain R5-QRR (Homo sapiens, UniProt Q14671 828-1176, C1007Q;Q1011R)
# Sequence (Q14671 828-1176 C1007Q/Q1011R): as the sequence (Q14671 828-1176 N971W/H972S/Q975S) above, with W144N, S145H, S148Q, C180Q, Q184R counted along it
# Assay: as above
# Details: tags: N-Gal4 AD-HA kept; label: inside an RPR1-promoter hybrid RNA with tandem MS2 sites; ssRNA
# In short: as §1
row,Sequence,binding signal
1,GGCUAGAACUAGUGGAUCCCCCGGCGCCCGGCGGCUCGAGCCCGGGUAAGUGUCAAUAGUCUGCAUGCCGCCGGGCGCCAUGCCUGCAGGUCGACUCUAGAAAACAUG,6.46 log2 enrichment (interaction score)
2,GGCUAGAACUAGUGGAUCCCCCGGCGCCCGGCGGCUCGAGCCCGGGUAAGUGUUAAUAGUCUGCAUGCCGCCGGGCGCCAUGCCUGCAGGUCGACUCUAGAAAACAUG,4.36 log2 enrichment (interaction score)
3,GGCUAGAACUAGUGGAUCCCCCGGCGCCCGGCGGCUCGAGCCCGGGUAAGUGUGAAUAGUCUGCAUGCCGCCGGGCGCCAUGCCUGCAGGUCGACUCUAGAAAACAUG,3 log2 enrichment (interaction score)
4,GGCUAGAACUAGUGGAUCCCCCGGCGCCCGGCGGCUCGAGCCCGGGUAAGUGUAAAUAGUCUGCAUGCCGCCGGGCGCCAUGCCUGCAGGUCGACUCUAGAAAACAUG,1.74 log2 enrichment (interaction score)

# Molecular target: PUM1 PUF domain R4-WAW (Homo sapiens, UniProt Q14671 828-1176, N971W;H972A;Q975W)
# Sequence (Q14671 828-1176 N971W/H972A/Q975W): as the sequence (Q14671 828-1176 N971W/H972S/Q975S) above, with S145A, S148W counted along it
# Assay: as above
# Details: tags: N-Gal4 AD-HA kept; label: inside an RPR1-promoter hybrid RNA with tandem MS2 sites; ssRNA
# In short: as §1
row,Sequence,binding signal
1,GGCUAGAACUAGUGGAUCCCCCGGCGCCCGGCGGCUCGAGCCCGGGUAAGUGUAAAUAGUCUGCAUGCCGCCGGGCGCCAUGCCUGCAGGUCGACUCUAGAAAACAUG,5.21 log2 enrichment (interaction score)
2,GGCUAGAACUAGUGGAUCCCCCGGCGCCCGGCGGCUCGAGCCCGGGUAAGUGUAUAUAGUCUGCAUGCCGCCGGGCGCCAUGCCUGCAGGUCGACUCUAGAAAACAUG,4.31 log2 enrichment (interaction score)
3,GGCUAGAACUAGUGGAUCCCCCGGCGCCCGGCGGCUCGAGCCCGGGUAAGUGUACAUAGUCUGCAUGCCGCCGGGCGCCAUGCCUGCAGGUCGACUCUAGAAAACAUG,2.47 log2 enrichment (interaction score)

# Molecular target: PUM1 PUF domain R5-KQL (Homo sapiens, UniProt Q14671 828-1176, C1007K;R1008Q;Q1011L)
# Sequence (Q14671 828-1176 C1007K/R1008Q/Q1011L): as the sequence (Q14671 828-1176 N971W/H972S/Q975S) above, with W144N, S145H, S148Q, C180K, R181Q, Q184L counted along it
# Assay: as above
# Details: tags: N-Gal4 AD-HA kept; label: inside an RPR1-promoter hybrid RNA with tandem MS2 sites; ssRNA
# In short: as §1
row,Sequence,binding signal
1,GGCUAGAACUAGUGGAUCCCCCGGCGCCCGGCGGCUCGAGCCCGGGUAAGUGUCAAUAGUCUGCAUGCCGCCGGGCGCCAUGCCUGCAGGUCGACUCUAGAAAACAUG,5.23 log2 enrichment (interaction score)
2,GGCUAGAACUAGUGGAUCCCCCGGCGCCCGGCGGCUCGAGCCCGGGUAAGUGUUAAUAGUCUGCAUGCCGCCGGGCGCCAUGCCUGCAGGUCGACUCUAGAAAACAUG,3.92 log2 enrichment (interaction score)
3,GGCUAGAACUAGUGGAUCCCCCGGCGCCCGGCGGCUCGAGCCCGGGUAAGUGUAAAUAGUCUGCAUGCCGCCGGGCGCCAUGCCUGCAGGUCGACUCUAGAAAACAUG,1.4 log2 enrichment (interaction score)
